Laboratory results reported in article PMC5540273 (PLoS ONE, 2017).

Assays:
Conditions in all cases: concentration: 1 μM, replicates: in singlicate; n = 1
ERK4 = system: T1, ERK4
T1 construct: gene MAPK4

ERK5 = system: T2, ERK5
T2 construct: gene MAPK7

ERK8 = system: T3, ERK8
T3 construct: gene MAPK15

ERN1 = system: ERN1
FAK = system: T4, FAK
T4 construct: gene PTK2

FER = system: FER
FES = system: FES
FGFR1 = system: FGFR1
FGFR2 = system: FGFR2
FGFR3 = system: FGFR3
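Further: KINOMEscan kinase panel screen.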

Row | Structure (SMILES) | %Inh (ERK4) [%] | %Inh (ERK5) [%] | %Inh (ERK8) [%] | %Inh (ERN1) [%] | %Inh (FAK) [%] | %Inh (FER) [%] | %Inh (FES) [%] | %Inh (FGFR1) [%] | %Inh (FGFR2) [%] | %Inh (FGFR3) [%]
1 | Cc1cc(N2CCC(NS(=O)(=O)c3ccc(F)cc3)CC2)nc(Nc2cccc(C#N)c2)n1.O=C(O)C(F)(F)F [GSK1653537] | 0 | 0 | 31 | 0 | 0 | 18 | 26 | 6 | 0 | 16
2 | CC(C)N1CCC(n2cnc(-c3ccc(F)cc3)c2-c2ccnc(N)n2)CC1 [SB-223132] | 0 | 0 | 4 | 0 | 16 | 8 | 0 | 22 | 10 | 21
3 | CNc1nccc(-c2c(-c3ccc(F)cc3)ncn2CCCN2CCOCC2)n1 [SB-222516] | 2 | 0 | 14 | 0 | 6 | 12 | 7 | 26 | 0 | 0
4 | Clc1ccc(-c2cc(-c3c[nH]nc3-c3ccccn3)ccn2)cc1 [GW681251] | 6 | 0 | 0 | 0 | 0 | 9 | 0 | 0 | 0 | 1
5 | C[C@@H]1CCN(C(=O)CO)C[C@@H]1N(C)c1ncnc2[nH]ccc12 | 19 | 0 | 9 | 0 | 0 | 8 | 0 | 12 | 7 | 0
6 | Cn1cc(-c2ccc3c(c2)CCN3C(=O)Cc2cccc(C(F)(F)F)c2)c2c(N)ncnc21 [GSK2606414] | 7 | 0 | 23 | 21 | 0 | 0 | 0 | 20 | 0 | 0
7 | Cl.Cn1ccc(-c2cccc(Nc3ccnc4cc(-c5nccs5)ccc34)c2)n1 [GW525701] | 9 | 0 | 0 | 0 | 0 | 8 | 22 | 0 | 0 | 11
8 | Cl.Fc1ccccc1COc1ccc(Nc2ncnc3ccc(-c4nnc(C(F)(F)F)o4)cc23)cc1Cl [GW424170] | 13 | 0 | 0 | 2 | 0 | 18 | 0 | 0 | 0 | 8
9 | COc1ccc(Nc2nccc(N3CCC(NC(=O)Nc4ccc5c(c4)OCO5)C3)n2)cc1 (centres unmarked) [GSK1379745] | 0 | 0 | 48 | 0 | 1 | 33 | 18 | 9 | 1 | 32
10 | FC(F)(F)c1cc(Nc2nccc(-c3c(-c4ccc(Cl)cc4)nn4ncccc34)n2)ccc1Cl [GW829351] | 0 | 0 | 0 | 0 | 0 | 0 | 0 | 0 | 0 | 0
11 | Cl.Cl.c1ccc(-c2cc3ccncc3cc2OC2CCNCC2)cc1 [GSK1122999] | 8 | 0 | 0 | 0 | 0 | 36 | 0 | 0 | 0 | 11
12 | CNc1nccc(-c2c(-c3ccc(F)cc3)ncn2C2CCN(C)CC2)n1 [SB-222903] | 0 | 9 | 6 | 0 | 43 | 0 | 0 | 0 | 0 | 0
13 | Nc1nccc2scc(-c3ccc4c(c3)CCN4C(=O)Cc3cc(F)ccc3F)c12 [GSK2587663] | 0 | 0 | 14 | 2 | 0 | 26 | 18 | 0 | 1 | 9
14 | FC(F)(F)c1ccc(-c2nn3ncccc3c2-c2ccnc(Nc3cccc(C(F)(F)F)c3)n2)cc1 [GW828205] | 0 | 0 | 0 | 0 | 9 | 2 | 7 | 33 | 100 | 8
15 | O=C(NCCCN1CCCC1=O)c1cnc(NCc2cc(Cl)ccc2Cl)nc1NC1CCNCC1 | 0 | 0 | 17 | 0 | 0 | 0 | 0 | 11 | 14 | 0
16 | Fc1cccc(COc2ccc(Nc3ncnc4nn5ccccc5c34)cc2Cl)c1 [GW689066] | 0 | 0 | 0 | 0 | 0 | 16 | 0 | 0 | 12 | 3
17 | CC(C)(C)c1ccc(-n2cnc3c(N)ncnc32)cc1 [SKF-97263] | 0 | 0 | 48 | 6 | 0 | 13 | 13 | 12 | 20 | 15
